Source: PubChem BioAssay (National Center for Advancing Translational Sciences (NCATS))
Sampled rows, rich in hits. Any-hit rate of the full collection: about 2.5%.
Cruzain inh Det: blocks cruzain activity in presence of Triton detergent; purified cruzain, Z-FR-AMC fluorescence, 0.01% Triton; Potency, µM, actives largely listed as inhibitors; 200,000 compounds, 0.43% hits; AID 1478; note: nearly all actives have a fitted effect of over 40% in size
Target sequence (P25779 123-467 limits assumed): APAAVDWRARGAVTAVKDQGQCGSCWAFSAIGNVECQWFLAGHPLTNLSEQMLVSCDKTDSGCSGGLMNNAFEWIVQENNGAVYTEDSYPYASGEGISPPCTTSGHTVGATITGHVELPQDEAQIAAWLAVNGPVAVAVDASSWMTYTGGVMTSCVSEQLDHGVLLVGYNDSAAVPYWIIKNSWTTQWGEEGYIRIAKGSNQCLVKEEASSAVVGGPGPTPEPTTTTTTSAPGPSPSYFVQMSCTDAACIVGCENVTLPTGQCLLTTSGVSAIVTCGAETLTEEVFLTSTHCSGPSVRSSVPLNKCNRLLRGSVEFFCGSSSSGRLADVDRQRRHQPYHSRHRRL
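Cysteine protease activity tested under reducing, mildly acidic conditions (100 mM sodium acetate pH 5.5, 5 mM DTT) plus 0.01% Triton X-100. Cruzain 1.5 nM; substrate Z-FR-AMC 2 uM; 15 min compound preincubation at room temperature.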
Cruzain inh noDet: inhibitors of Trypanosoma cruzi cruzain without detergent | purified cruzain, Z-FR-AMC fluorescence, no detergent | Potency, µM, usual class: inhibitors | 200,000 compounds, 2.3% hits; note: nearly all actives have a fitted effect of over 40% in size
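Detergent-free condition (0.00005% Triton X-100) in acetate buffer pH 5.5 with DTT. 1.5 nM enzyme and compound were pre-mixed 15 min, then 2 uM Z-FR-AMC substrate added; reaction progress from fluorescence change between first and third reads (60 s).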
Papain counter: papain (Carica papaya) inhibition counter-screen | 410 compounds, 41% hits | purified papain, Z-FR-AMC fluorescence cleavage | shares compounds with Cruzain inh Det | Potency, µM, most hits filed as inhibitors; note: nearly all actives have a fitted effect of over 35% in size
Large screens that a line does not name were inactive (follow-up assays come after a bar, where shown). Calls come from the whole dose curve; as a rule, active = well fitted curve in the direction sought with a large enough effect; inconclusive = small, poorly fitted or top-dose-only effect, or another doubt; inactive = no such curve, though single readings can be large; an effect the other way counts as inactive or inconclusive.

O=C1OC(/C=C/c2ccc(Cl)cc2)=NC/1=C/c1ccco1	Cruzain inh Det 2.5µM, Cruzain inh noDet 16µM | Papain counter inactive
CCCCSCCCNC(=O)c1cc(-c2cccnc2)nc2ccc(S(=O)(=O)N3CCC(C)CC3)cc12	none
O=C(CS(=O)(=O)c1ccc(Cl)cc1)Nc1nc2ccc(Br)cc2s1	Cruzain inh noDet 7.9µM
CSc1nsc(/C=C/Nc2ccc(C)cc2)c1C#N	Cruzain inh noDet 3.2µM
N#Cc1nc(N2CCCCC2)nc(N2CCOCC2)n1	Cruzain inh Det 0.89µM, Cruzain inh noDet 1µM | Papain counter 1µM
COC(=O)CCC(C)C1CCC2C3CC[C@H]4CC(O)CC[C@@]4(C)C3CC(O)[C@]12C (some centres not stated)	Cruzain inh noDet inconclusive | Papain counter inactive
COc1ccccc1-c1nn2c(-c3cc(-c4ccccc4)n[nH]3)nnc2s1	none (no result: Cruzain inh Det, Cruzain inh noDet) | Papain counter 35µM
CCOc1nc(C#N)nc(N2CCOCC2)n1	none (no result: Cruzain inh Det, Cruzain inh noDet) | Papain counter 4µM
CCCCCn1c(=NC(C)=O)c(C#N)cc2c(=O)n3ccccc3nc21	none
CNC(=O)c1ccc2nc(-c3ccco3)c(-c3ccco3)nc2c1	none (no result: Cruzain inh Det, Cruzain inh noDet) | Papain counter 32µM
CCOc1ccc(C(=O)/C=C/c2cn(CC(O)CN3CCc4ccccc43)c3ccccc23)cc1 (configuration not stated)	Cruzain inh noDet 6.31µM
O=C(Cn1c(=O)n(-c2ccc(F)cc2)c(=O)c2sc3ccccc3c21)NC1CCCCC1	none
CC#CCOC(=O)C1=CCCN(C)C1	none
COc1ccc(OC)c(NC(=O)c2cc3c(=O)oc4ccccc4c3s2)c1	none
CCOc1ccc(-c2cn3c(n2)sc2cc(C(=O)NCCc4ccc(OC)c(OC)c4)ccc23)cc1	none
COc1nc(C#N)nc(N2CCCCC2)n1	none (no result: Cruzain inh Det, Cruzain inh noDet) | Papain counter 2.2µM
Cc1cc(N2CCC(C(=O)N(CC(C)C)CC(C)C)CC2)n2nc(C)c(-c3ccc(Cl)cc3)c2n1	none
CCc1ccc(NC(=O)Cn2c(=O)ccc3cc(S(=O)(=O)N4CCCC4)ccc32)cc1	none
Cn1cccc1C(=O)N1CCC[C@@]2(CCN(Cc3ccccc3)C2)C1	none
Cc1nnc(SCc2ccccc2Cl)c2cc3sccc3n12	none
CC1=C(C(=O)Nc2ccc(C)cc2C)C(c2ccccc2F)n2nc(SCC(=O)c3ccc(C)cc3)nc2N1 (configuration not stated)	none
COC(=O)C1=C(C)Nc2nc(SCc3ccccc3)[nH]c(=O)c2C1c1cccs1 (configuration not stated)	Cruzain inh noDet 25µM
CN(C)c1nc(C#N)nc(N2CCOCC2)n1	Cruzain inh Det 4µM, Cruzain inh noDet 3.2µM | Papain counter 2.2µM
CCCCC1CCC(C(=O)N2CC(=O)Nc3ccc(Cl)cc3C2c2ccc(F)cc2)CC1 (configuration not stated)	none
NC(=S)N/N=C/c1ccc(-c2cc(Cl)ccc2Cl)o1	Cruzain inh Det 0.71µM, Cruzain inh noDet 0.63µM | Papain counter 4.5µM
Cc1cccc(OCCCn2c(CCNC(=O)C(C)(C)C)nc3ccccc32)c1	Cruzain inh noDet inconclusive
O=C1CS(=O)(=O)C2(C(=O)N(Cc3ccccc3)c3ccccc32)N1c1ccc(F)c(Cl)c1 (configuration not stated)	Cruzain inh noDet 2µM
CCC(=O)N1c2ccccc2CC1C(=O)NCCCN1CCN(c2ccccc2)CC1 (configuration not stated)	none
O=C(CSc1nc(-c2ccccc2)c(-c2ccccc2)o1)Nc1nnc(-c2ccccc2)s1	Cruzain inh noDet 10µM
O=C(Cn1ncc2c3ccccc3n(Cc3cccc(Cl)c3)c2c1=O)NCc1cccs1	none
COC(=O)c1ccc(-c2nc3ccccc3o2)cc1	none
COc1cccc(Cn2cnc3c(NS(=O)(=O)c4cc(Cl)ccc4Cl)c(C)c(C)cc32)c1	Cruzain inh noDet inconclusive
COc1ccc(NC(=O)COC(=O)c2ccc(OCc3ccc(Cl)cc3Cl)c(OC)c2)c(OC)c1	Cruzain inh noDet inconclusive
Cc1ccccc1OCCCn1c(-c2ccc(Cl)cc2)nc2ccccc2c1=O	none
COc1ccc(-c2nc(CSCC(=O)NCCc3ccc(OC)c(OC)c3)c(C)o2)cc1	Cruzain inh noDet inconclusive
O=c1[nH]c2cc(Cl)ccc2c(O)c1-c1ccc(Oc2ccccc2)cc1	Cruzain inh noDet 10µM
Cc1oc(C)c2c(=O)cc(-c3ccc4c(c3)OCO4)cc(OC(=O)c3cccc(Cl)c3)c12	Cruzain inh noDet inconclusive
NC(=O)c1ccc([N+](=O)[O-])cc1	none
Cc1ccc2c(Cl)cc(Cl)c(OCC(=O)Nc3cccc(S(N)(=O)=O)c3)c2n1	none
Cc1ccc(-c2nn(-c3cccc([N+](=O)[O-])c3)c3c2cnc2ccc(F)cc23)cc1	none
CCC(=O)N1CCc2cc(Br)cc(S(=O)(=O)CCC(=O)NCc3cccc(OC)c3)c21	none
